For the experiment, the target named is AMP-activated protein kinase, AMPK (Homo sapiens) (UniProt P54646+O43741+P54619+Q9UGJ0+Q9Y478+Q13131+Q9UGI9). As to the kind of experiment: AMP-dependent Kinase enzyme assay. An in vitro enzyme assay that detects ADP turnover that is directly proportional to AMPK activity. This uses naive AMPK that is activated during the assay with MK-8722. In kind it is functional. Set-up: scale not given: direction of the effect not stated beside the values. To be noted: 30 µM.

With `Cc1cc(=O)c2cc(F)ccc2n1CC(=O)O`, the Percent Effect turned out to be 7.06%.

Turning to `Cc1cc(CNCC2(O)CCOCC2)ccc1Br`, the Percent Effect was -7.22%.

For the compound `CN(C)C(=O)c1ccccc1NC(=O)N[C@@H]1c2ccccc2C[C@@H]1O`, the Percent Effect is 3.27%.

Turning to `O=C(NCC1CCOC1)c1cc(-c2cccc(Cl)c2)[nH]n1` (stereo not given), the Percent Effect was 7.17%.

On to `CCCc1nnc(N2CCC(N3CCCCCC3)CC2)o1`, for which the Percent Effect is -2.81%.

For `Cc1nccn1-c1nccnc1C1CCCN(C2CCCC2)C1` (stereo not given), the Percent Effect was 12.6%.

As for `O=S(=O)(NCCCn1cncn1)c1ccc2c(c1)OCCCO2`, the Percent Effect stood at 10.2%.

`CN1CCN([C@H]2CCN(C(=O)c3nn(C)cc3Cl)C[C@H]2CCCO)CC1`: the Percent Effect is 4.08%.

As for `COCC1(C(=O)N[C@H]2CN(c3nnc(C)s3)C[C@@H]2C2CC2)CCC1`, the Percent Effect is 9.28%.

For `N#CC1COCCN1C(=O)c1ccc2[nH]ccc2c1` (stereo not given), the Percent Effect is 7.92%.

As for `Cc1ccccc1C(NC(=O)CCCS(C)(=O)=O)C(C)(C)C` (stereo not given), the Percent Effect was 7.1%.

Take `CCC(C)NC(=O)Nc1cccc(OCC#N)c1` (stereo not given): the Percent Effect was -0.326%.

`c1cn(-c2nccnc2C2CCCN(C3CCOCC3)C2)cn1` (stereo not given): the Percent Effect was found to be 10.1%.

As for `Cc1noc(OCC(=O)N2CCCCC2C)n1` (stereo not given), the Percent Effect was -1.69%.

Take `N#CC1COCCN1C(=O)c1cccc2cc[nH]c12` (stereo not given): the Percent Effect was 5.13%.

As for `Cc1c(Br)cccc1NC(=O)N(C)CCO`, the Percent Effect was -2.37%.

As to `COc1ccccc1C1CCN(C(=O)CN2C(=O)OC(C)(C)C2=O)CC1`, the Percent Effect was -11.8%.

On to `COc1ccccc1CNC(=O)C(C)N1CC(n2nc(C)cc2C)C1` (stereo not given), for which the Percent Effect worked out at 3.14%.

Take `O=C(NCCc1ccccn1)N1CCOC(c2ccccc2Cl)C1` (stereo not given): the Percent Effect was -1.2%.

Consider `CCN(CC)c1nc2sc(C(=O)N3CCNC(=O)C3)cc2s1`, for which the Percent Effect worked out at 3.77%.

Consider `COCCC(=O)N1CCCC(CCC(=O)Nc2ccc(Cl)cc2)C1` (stereo not given), for which the Percent Effect amounted to 5.38%.

In the case of `COc1ccc(C2(C(=O)N3CC(c4cccnc4)C3)CC2(C)C)cc1` (stereo not given), the Percent Effect was -5.88%.

For the compound `COC(=O)CSCc1noc(-c2ccc(C)cc2)n1`, the Percent Effect was -5.29%.

As for `Cc1oc(-c2ccco2)nc1CN1CCc2cnc(C(C)C)nc2C1`, the Percent Effect is -25.9%.

As for `COc1c(C2CCCN2CC(=O)N(C)c2nccs2)c(C)nn1C` (stereo not given), the Percent Effect is 5.92%.

On to `Cc1nc(CNCC2CNc3ccnn3C2)cs1` (stereo not given), for which the Percent Effect is -8.22%.

For the compound `Cc1nnc(N2CCc3cnc(C(C)C)nc3C2)c(C#N)c1C`, the Percent Effect was -15.2%.

As for `Cc1nn2cccnc2c1C(=O)NCc1ccccc1OCC1CC1`, the Percent Effect was found to be 2.06%.

Consider `Cc1c(C(=O)NCCC(=O)N2CCCC2)cccc1-c1ccccn1`, for which the Percent Effect was 13.9%.

`CCCc1nnc(N2CCC(N3CCCC(O)C3)CC2)o1` (stereo not given): the Percent Effect turned out to be 4.12%.

As to `Cc1cnn(C2CN(CCOc3ccccc3C#N)C2)c1`, the Percent Effect was 6.15%.

Regarding `O=C(NCCN1CCNC1=O)c1cnc(-c2cccnc2)nc1`, the Percent Effect was 6.47%.

Take `CC(C)Cc1noc(CC2CCS(=O)(=O)C2)n1` (stereo not given): the Percent Effect was -13.3%.

For the compound `CC(NC(=O)C1CCCCC1)c1cc(O)nc(-c2cccnc2)n1` (stereo not given), the Percent Effect stood at 5.58%.

For `CCc1nc(CNc2cc(C)nc(-c3cccnc3)n2)cs1`, the Percent Effect was -0.151%.

In the case of `CC(C)CNC(=O)c1[nH]nc(C2CC2)c1Br`, the Percent Effect was -2.23%.

In the case of `COc1ncccc1-c1cc(C(N)=O)ccn1`, the Percent Effect turned out to be 1.56%.

`Nc1ncnc2nc(C3CCCCN3)ccc12` (stereo not given): the Percent Effect amounted to 15.5%.

Consider `CN(CCc1ccncc1)CCc1nccs1`, for which the Percent Effect was 1.48%.

As to `O=C(c1cccnc1O)N1CCC2(CCCO2)CC1`, the Percent Effect amounted to 0.948%.

For `O=C(CCn1ccnc1)N1CC[C@H](Oc2cccc(F)c2)[C@@H](O)CC1`, the Percent Effect is -2.81%.

`CCc1nc2n(n1)CC(NCc1nc3ccccc3o1)CC2` (stereo not given): the Percent Effect is 2.97%.

For `C=C(C)COc1cccc(CNCCc2nc(N)cc(O)n2)c1`, the Percent Effect came to 3.76%.

As to `O=C(NC1CCN(C2CC2)CC1)c1cn(-c2ccc(Cl)cc2)nn1`, the Percent Effect was found to be 0.108%.

Take `OC(c1cnn(-c2ccccc2)c1)C(F)(F)F` (stereo not given): the Percent Effect was -6.83%.

`Cc1nsc(N2CCCN(C(=O)CCc3ccsc3)CC2)n1`: the Percent Effect is -4.46%.

Take `O=C(O)c1cnc(OCC2CC2)c(Cl)c1`: the Percent Effect was -1.49%.

On to `O=C(Nc1cccc(N2CCCC2)c1)N[C@H](CCO)c1ccccc1`, for which the Percent Effect is -57.9%.

Consider `Cc1cc(C(=O)NC2CCN(c3nnc(C)c(C)c3C#N)CC2)no1`, for which the Percent Effect was -21.4%.

In the case of `CN(Cc1ccncc1)Cc1cnn(-c2ccc(F)cc2)c1`, the Percent Effect stood at 11.6%.

Turning to `Cc1nc(-n2nc(-c3cccs3)cc2N)[nH]c(=O)c1C`, the Percent Effect is -14.4%.

`O=C(CCc1nc(-c2ccsc2)no1)NCC1CCN(C2CC2)C1` (stereo not given): the Percent Effect was found to be 1.07%.

Take `O=C(NCC(F)(F)F)c1ccc(-n2cncn2)nn1`: the Percent Effect was -2.06%.

As to `O=C1CN([C@@H]2CC[C@@H](NS(=O)(=O)c3ccc(F)cc3)[C@H]2O)CCN1`, the Percent Effect is 2.53%.

Regarding `CCN(CC)S(=O)(=O)CC(=O)Nc1ccsc1`, the Percent Effect came out at 2.3%.

As to `CCN(CCCNC(=O)Nc1ccccc1C(C)C)S(C)(=O)=O`, the Percent Effect was found to be 11%.

Consider `CCC(=O)NC1CCCN(c2cncc(OCc3ccccc3)n2)C1` (stereo not given), for which the Percent Effect is 5.23%.

For `CC(NC(=O)NC1CCN(Cc2ccncc2)CC1)c1ccc(F)cc1` (stereo not given), the Percent Effect came to 7.79%.

For the compound `CCNC(=O)[C@@H]1C[C@H](N)CN1c1cc(C(F)(F)F)nc(N(C)C)n1`, the Percent Effect is -12%.

As to `N#Cc1cccc(N2CCCC(CO)(CCOc3ccccc3)C2)n1` (stereo not given), the Percent Effect came out at 3.31%.

In the case of `O=C1NC(C(=O)NCc2cccnc2Oc2ccccc2F)CO1` (stereo not given), the Percent Effect was 4.53%.

For `O=C(NCc1sc2ccccc2c1Cl)c1cc2n(n1)CCNC2`, the Percent Effect was 10.8%.

`O=C1CCCCN1Cc1cccc(OC(F)F)c1`: the Percent Effect turned out to be 11.1%.

`Cc1nsc(C(=O)NCCc2ccc(Cl)cc2)n1`: the Percent Effect was -0.0138%.

As to `CCC(NCCn1cc(C)cn1)C(=O)Nc1cc(C)on1` (stereo not given), the Percent Effect is -6.29%.

(Values after ChEMBL document CHEMBL3988442, “University of Dundee, Small-Polar-MMV Screening Library” (2021).)
